# Laboratory results taken from ChEMBL document CHEMBL4513216, “Probing the Open Global Health Chemical Diversity Library for Multistage-Active Starting Points for Next-Generation Antimalarials” (ACS Infect Dis, 2020).
# Hit rate of the full screen: of about 69,000 compounds, about 8,600 (12%) showed an effect of 50% or more. The full list was thinned out, with strong results kept by preference.
# System: Plasmodium berghei
# Experiment: Screen against P. berghei liver stage (PbLuc), transformed with Luciferase, at 10uM
# Assay type: functional, HepG2
# Details: tested at 10 uM
row,Structure (SMILES),INHIBITION [%]
1,COCCN1CC[C@@H]2O[C@@H](COCC(=O)N3CCCC3)CC[C@@H]21,-23.2
2,O=C1C[C@H]2[C@@H](CCN2C(=O)c2cscn2)N1Cc1cccnc1,13.7
3,Cc1cc(C(=O)N2CCCC2c2noc(C)n2)[nH]n1 (stereo not drawn),38.5
4,CCN1C(=O)C(c2ccccc2)CC12CCN(CCO)CC2 (stereo not drawn),19.8
5,Cc1cc(C)n(CCC2CC(=O)Nc3cc4[nH]ncc4cc32)n1 (stereo not drawn),0.991
6,COc1ccc2nc(CNC(=O)C3CC4(CCNCC4)CN3C)[nH]c2c1 (stereo not drawn),18.6
7,Cc1ccc(CN2Cc3c(C(=O)N4CCN(C)CC4)nn(C)c3C2)s1,3.25
8,CNC(=O)NCC(=O)N(C)C(c1ccc(Cl)cc1)c1cccnc1 (stereo not drawn),35.1
9,CCCN(CCC)C(=O)CN(C)Cc1cnc(C)s1,23.2
10,O=C(NCC(F)(F)F)C1CSCN1S(=O)(=O)c1ccccc1F (stereo not drawn),52.3
11,CCOC(=O)N1CCc2ccccc2C12CCNCC2,50.4
12,C=C(C)COc1cccc(CNCCc2c[nH]cn2)c1,29.1
13,CCCc1cc(C(=O)N(Cc2cccnc2)C2CCCCC2)[nH]n1,-9.87
14,CN(C)[C@@H]1CCN(C(=O)CC2CC2)[C@H]1Cc1cnn(C)c1,4.27
15,Cn1ccc(C(=O)NCc2cccc(NC(=O)C3CCC3)c2)cc1=O,61.1
16,Cc1cnc(C)c(N2CCC(C(=O)O)(n3ccc(C(C)(C)C)n3)CC2)n1,3.84
17,CN(C1CCN(c2ccccn2)CC1)S(=O)(=O)N1CCOCC1,55.4
18,COCCN1CCC(CNc2cnc3ccccc3n2)CC1,46.1
19,Cc1cc(C)n(CC2CCCCN2C(=O)c2ccc3c(c2)COC3)n1 (stereo not drawn),56.4
20,CN(Cc1cnn(-c2ccccc2)n1)CC1CCCN1c1cccnn1 (stereo not drawn),58.3
21,CNc1ccnc(N(C)Cc2cc(-c3cccs3)n[nH]2)n1,88.4
22,Cc1cc(C(=O)NCc2cc(C)oc2C)no1,-13

row,Structure (SMILES),INHIBITION [%]
1,COCCc1ncc(CN2CCC3(CCCN(CC4CC4)C3)C2)cn1 (stereo not drawn),46.6
2,CN(C)CCN1C(=O)C[C@@H]2[C@@H]1CCN2S(=O)(=O)c1ccccc1,-71.3
3,O=C(C1CCCC1)N1CCC2(CC1)COCCN2CC1CC1,39.1
4,Cc1cc(-c2ccccc2C(=O)O)nc(C2CCCCN2C)n1 (stereo not drawn),59
5,Cc1cc(NCCNS(C)(=O)=O)nc2cc3c(cc12)CCC3,-6.88
6,CC(C)c1nc(CNc2ccc(CNS(C)(=O)=O)cc2)cs1,-72.8
7,O=C(c1sccc1-n1cnnn1)N1CCCCC1,17.4
8,CCS(=O)(=O)CC(=O)N1CCCC1c1noc(C2CC2)n1 (stereo not drawn),13.9
9,CC(=O)N1CCCC1c1cccc(Cc2ccccc2F)n1 (stereo not drawn),14.8
10,CCc1ncc(C(=O)N2CC(N3CCCCC3)C2)cn1,13.9
11,Fc1ccccc1Oc1nccnc1C1CCCN(C2CCOCC2)C1 (stereo not drawn),-3.02
12,CCN1CCC2(CCN(Cc3ccc(OC)cc3)CC2)C1=O,38.3
13,CCOC(=O)N1CCN(C(=O)c2cc(OCC)c3ccoc3c2)CC1,58.2
14,Cc1ccccc1C1(C(=O)NCCN(C(C)C)C(C)C)CCOCC1,-52.66
15,Cc1ccc([C@@H]2CN(S(=O)(=O)N(C)C)C[C@H]2N(C)C)cc1,-11.1
16,c1ccc(OCc2cscn2)c(CNC2CCc3ncnn3C2)c1 (stereo not drawn),3.1
17,O=C(CCn1cnnc1)N1CCCC(c2ncc[nH]2)C1 (stereo not drawn),-12.2
18,CCOCCOC(C)C(=O)Nc1ccnn1-c1ccccc1C (stereo not drawn),39.7
19,COc1ccc(CN2CCNC(=O)CC2)cc1SC(F)(F)F,25.3
20,NCC(CO)Cc1ccc(OC(F)(F)F)cc1 (stereo not drawn),19
21,CCN(CC)C1CCN(C(=O)NCc2cccc(-n3cccn3)c2)C1 (stereo not drawn),27
22,COc1ccc(OCCN(C)Cc2nc3c(cnn3C)c(=O)[nH]2)cc1,38.8

row,Structure (SMILES),INHIBITION [%]
1,CCCN1CCC(CNC(=O)C2(c3ccccc3)CCC2)C1 (stereo not drawn),42.9
2,CCC(Nc1nc(C)nc2onc(C)c12)c1cccs1 (stereo not drawn),79.9
3,COCc1nc(C(=O)N2CCCC2c2cc(C)no2)cs1 (stereo not drawn),-3.2
4,Cc1nc(CN2CCN(C(=O)CC(C)(C)c3ccccc3)CC2)no1,-73.6
5,COc1ccc2c(c1)OCC(Cc1ccc(N)nc1C)C2 (stereo not drawn),76.3
6,CC(c1nc(C2CC2)no1)N1CCN(CCN2CCCC2=O)CC1 (stereo not drawn),-65.2
7,Cc1noc(C(C)C)c1C(=O)NCCN1CCCCCC1=O,11.6
8,CCn1cc(C(=O)N(C)[C@@H]2CC[C@@H](N3CCCC3)[C@@H]2O)c(C)n1,12.335
9,COc1ccc(O[C@H]2COCCN(C(=O)c3ccno3)C2)cc1,-11.1
10,CCC[C@H]1CN(Cc2cscn2)C[C@@H]1NC(=O)C1(COC)CCC1,48.5
11,O=C(c1ccncc1)N1CC2(CCNCC2)c2cc(Cl)ccc21,5.04
12,c1cnc(N2CCC(c3cc4cccnc4[nH]3)CC2)nc1,23.2
13,Cc1nn(C)c(C)c1CC(=O)N1CCCC(n2cccn2)C1 (stereo not drawn),7.13
14,CN1CCN(C(=O)c2nc3c(o2)CN(C(=O)c2cccnc2)C3)CC1,50.1
15,CN(Cc1ccco1)C1CCC12CCN(C(=O)C1CCOCC1)CC2 (stereo not drawn),43.2
16,Cc1cnn(C2CN(c3ccccc3S(=O)(=O)C(F)(F)F)C2)c1,89.4
17,CNc1snc(C)c1C(=O)N1CCCC(n2nc(C)cc2C)C1 (stereo not drawn),32.8
18,COc1ccccc1C(=O)NC(c1ccccn1)C1CCC(CN)CC1 (stereo not drawn),44.1
19,Cc1ccc(C)c(OCCC(=O)N2CCCN(CC(N)=O)CC2)c1,-79.3
20,O=C(NCC1CC1)[C@H]1C[C@H]2CN(C(=O)NCc3ccccc3)C[C@@H]1O2,13.6
21,CO[C@@H]1CCN(c2nnc(C)s2)C[C@@H]1Cc1ccccc1,37.8
22,O=C1CCN(C(=O)NCCc2c[nH]c3ccc(Cl)cc23)CCN1,1.56

row,Structure (SMILES),INHIBITION [%]
1,CCCc1cc(CN(C)C2CSCCSC2)n[nH]1,51.1
2,CNS(=O)(=O)CC(=O)NCc1cc2c(s1)CCC(C)(C)C2,-19.3
3,CCS(=O)(=O)N1C[C@@H](C(=O)NC(C)C)[C@@]2(Cc3ccccc3C(=O)N2)C1,-8.31
4,O=S(=O)(CCNC1CCc2ncnn2C1)c1ccc(Cl)cc1 (stereo not drawn),21.5
5,CNC(=O)CN1CCCC12CCN(C(=O)c1ccccc1F)CC2,-35.6
6,COc1cccc([C@@]2(O)CC[C@@H]3CN(C(=O)c4cn(C)nc4C)C[C@@H]32)c1,-1.95
7,OC(CN1CCOCC1)c1ccc(Br)cc1 (stereo not drawn),1.56
8,Cc1cc(C(=O)NCc2ccc(N3CCCC(C(N)=O)C3)cc2)on1 (stereo not drawn),15.3
9,CCC[C@H]1CN(Cc2cc(C#N)n(C)c2C)C[C@@H]1N(C)C,73.6
10,Cc1cccc(C(=O)N2CCCCC2c2[nH]ncc2S(C)(=O)=O)c1 (stereo not drawn),4.08
11,O=C(O)c1ccccc1-c1cnc(Cn2c(=O)cc[nH]c2=O)s1,22
12,Cc1ncc(CN2CCOCC2)c2cc(C(=O)c3ccc(Br)cc3)oc12,-21.8
13,O=C(NCC1(O)CCC1)c1c(O)cc(F)cc1F,59.5
14,Cc1ocnc1C(=O)N1CCCN(Cc2cscn2)CC1,35.3
15,Cc1ccc(CN2Cc3nnn(C)c3C(COCc3ccccc3)C2)s1 (stereo not drawn),78.7
16,CN(C)c1ccc(-c2cc(C(=O)O)cc(S(=O)(=O)NC3CC3)c2)cc1,84.9
17,COc1ccc(N(c2ccccc2)c2ccc(C(=O)O)s2)cc1,66.4
18,Cc1cc(CN2CCCC2Cn2cccn2)no1 (stereo not drawn),9.2
19,CCOCc1cc(CN2CCn3c(CO)nnc3C2)ccc1OC,-38.2
20,Cc1cccc(N2Cc3c(NC4CCCC4)ncnc3N(C)CC2=O)c1,7.66
21,Cc1cc(Nc2nc(C)cc(C)n2)cc(C2CCCN2)n1 (stereo not drawn),49.2
22,CC(NC(=O)CCn1cccn1)c1cn(-c2ccccc2)nn1 (stereo not drawn),-15.5

row,Structure (SMILES),INHIBITION [%]
1,c1coc(CN2CCc3ncnc(C4CCOC4)c3CC2)c1 (stereo not drawn),79.6
2,COc1ccc(CC(=O)N2CCN(C)c3ncccc3C2)cc1,8.44
3,CNC(=O)CN1CCC(CN(C)CCSc2ccccc2)CC1,-70.7
4,CC(c1ccc(Cl)cc1)N1CCN(CCCS(C)(=O)=O)CC1 (stereo not drawn),-5.1
5,Cc1occc1C(=O)NCC(=O)NCCOc1cccc(Cl)c1,-10.6
6,COCC(=O)N[C@@H]1CN(Cc2ccc3c(c2)OCCO3)C[C@H]1O,52
7,Cc1noc(C)c1CN1CCC2(CC1)NC(=O)CC2c1ccncc1 (stereo not drawn),25.5
8,O=C(Nc1cccc(CNCc2cccs2)c1)C1CC1,20.5
9,Cc1cc(CN2CCC(CNS(=O)(=O)c3ccc(C)s3)CC2)c(C)o1,49.7
10,CC(=O)N(C)Cc1ccccc1NCc1c(C)noc1C,-16.1
11,CCn1nc(C)c(CN2CCC(c3ccc(C(=O)O)cc3)C2)c1C (stereo not drawn),27.9
12,CNS(=O)(=O)CCNC(=O)[C@@]12CNC[C@@H]1CN(C1CCCC1)C2,28.7
13,COc1ccc(OC)c(-c2nc(CN(C)Cc3noc(C)n3)c(C)o2)c1,31.1
14,CCOC(=O)NCCNC(=O)c1cc2ccccc2nc1N1CCCC1,-7.36
15,Cc1noc(C)c1S(=O)(=O)NCC(C)(O)c1ccc2c(c1)OCO2 (stereo not drawn),31.3
16,O=C([C@@H]1CCO[C@@H]2CCN(CC3CC3)C[C@H]21)N1CCCC1,57.5
17,O=C(c1cccc2c1OCO2)N1CCCC(n2cccn2)C1 (stereo not drawn),28.5
18,Cn1cc(C2CCCN2C(=O)CCCc2ccccn2)cn1 (stereo not drawn),62.6
19,CCc1nc(CCNC(=O)Nc2cccc(C(=O)NC)c2C)cs1,-12.5
20,Clc1cc(N2CCC(N3CCCC3)CC2)nc2[nH]ccc12,51.5
